Test results as given in PubChem BioAssay AID652254 (National Center for Advancing Translational Sciences (NCATS), 2013).
Active and inactive are the calls of the source.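 How the source made its calls: active means potency for halving colony growth of 5 µM or lower; inconclusive means potency above 5 µM but below 10 µM; inactive means potency of 10 µM or higher.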

assay: qHTS for Inhibitors of Ubiquitin-specific Protease USP2a Using CHOP2 as the Reporter: Clonogenic Assay; details: clonogenic colony formation, crystal violet, 10 days
Source text: Homeostasis of cellular proteins is maintained through a combination of synthesis and degradation. The pathway that accounts for the majority of protein degradation is the ubiquitin-proteasomal pathway. Ubiquitin (Ub) is highly conserved in all cells and the generation of a multi-Ub chain typically targets proteins for degradation by the proteasome. However, ubiquitination is highly reversible and dynamic. Deubiquitination, the reverse process, is catalyzed through the action of enzymes referred to as isopeptidases or deubiquitinating enzymes (DUBs). This group of enzymes is collectively responsible for maintaining adequate pools of free ubiquitin and regulating the ubiquitination status of cellular proteins. […] To further visualize and quantitate the effect of compounds on cell proliferation, a colony forming or clonogenic assay was performed in 6-well plates using HCT116 cells. […] The colonies were visualized on the Typhoon imager (GE) using Cy5 detection, and quantitated with the associated software. […]
2 mL 300 cells/well were dispensed into a 6-well plate in DMEM with 10% FBS and 1% Pen-Strep and then incubated for 48 hours at 37 deg C, 5% CO2. […] The plate is dried overnight and then read on a GE Typhoon FLA 9500 in end-point mode (Ex 635, Em Long-Pass Red Filter)

Question: Which Potency does the source give for `Cc1ccc(S(=O)(=O)Nc2cc(C(F)(F)F)ccc2C(=O)Nc2nc(-c3ccccc3)cs2)cc1` here?
Answer: Its Potency is 3.6 µM (active).
